Among all 370,000 compounds or so, about 4,700 (1.3%) were called active. This excerpt belongs to a sample that is enriched for actives. Values without a mark were called inactive.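 The calls were made as follows: active = inhibition above the plate cutoff, the mean of all test compounds on that plate plus 3 SD (cut at about 35% in these data); inactive = the rest.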

This passage reports inhibition results from PubChem BioAssay AID651821 (The Scripps Research Institute Molecular Screening Center, 2012).

This test is described as follows: binders of r(CAG) RNA repeats, primary screen, biochemical, fluorescence (AID 651821).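 Also: 0% = DMSO alone and 100% = 100 µM mitoxantrone as full dye displacement; higher means more dye released from RNA so lower well fluorescence.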 To be noted: r(CAG) RNA repeat, TO-PRO-1 dye displacement fluorescence; at 3 µM; active compounds read high.
By inhibition is commonly meant the relative decrease from the control value, in per cent. Take `Cc1cc(=O)oc2c(C)c(OCC(=O)N3CCN(Cc4ccc5c(c4)OCO5)CC3)ccc12`: the inhibition is -1.14%.

As to `COc1ccc(N2C(=O)/C(=C/c3ccco3)C(=O)NC2=S)cc1`, the inhibition was 67.3% (active). Regarding `CC/C(=N\NC(=O)c1ccccc1O)c1c(O)n(Cc2ccccc2)c(=O)[nH]c1=O`, the inhibition is 80.1% (active). As to `COc1cccc(N2C(=O)NC(=O)/C(=C\c3ccc([N+](=O)[O-])s3)C2=O)c1`, the inhibition was 56% (active). The same measure for `CCC1(CC(C)c2ccccc2)C(=O)NC(=O)NC1=O` (stereo not given): 1.88%; for `C[N+]1(C)CCOC(O)(c2ccc(-c3ccc(C4(O)C[N+](C)(C)CCO4)cc3)cc2)C1` (stereo not given): 3.46%. Turning to `CCCCn1c(O)c(C(CC)=NCc2ccco2)c(=O)[nH]c1=O`, the inhibition is -0.86%.

With `O=Cc1cn(Cc2ccc(F)cc2Cl)c2ccccc12`, the inhibition is -0.22%. For `COc1cc(OC)cc(C(=O)NCCN2CCC3(CC2)C(=O)NCN3c2ccccc2)c1`, the inhibition was 4.12%.

Take `Brc1ccc2c(c1)CNCc1cnnn1-2`: the inhibition was 0.59%. On to `CC(C)(C)c1ccc(CN2C(=O)CN=C(c3ccccc3)c3ccccc32)cc1`, for which the inhibition was -3.15%. In the case of `Cc1cc(N2CCNC[C@@H]2C)ccc1N1CC[C@H](O)C1`, the inhibition is 3.47%. Regarding `Clc1ccc([C@@H]2CC3CCC2N3)cn1` (stereo not given in full), the inhibition is 1.8%. The same measure for `COc1ccc2c(c1)[C@@]13CCCCC1[C@@H](C2)NCC3` (stereo not given in full): 37.9% (active). With `O=C1C2(Cl)C3(Cl)C4(Cl)C(Cl)(Cl)C5(Cl)C3(Cl)C1(Cl)C5(Cl)C24Cl` (stereo not given), the inhibition is 11.4%. Turning to `O=C1NC(=O)N(Cc2ccco2)C(=O)/C1=C\c1ccc(-c2ccc(F)cc2)o1`, the inhibition is 52.2% (active). Consider `O=c1[nH]c(=O)n(Cc2ccccc2)c(O)c1/C=N/Nc1c(F)c(F)c(F)c(F)c1F`, for which the inhibition was 0.55%. Consider `CCN(CC)C(=O)[C@@H]1C=C2c3cccc4[nH]c(Br)c(c34)C[C@H]2N(C)C1`, for which the inhibition was 2.23%. For `CC1=C(C(=O)Nc2ccccc2)SCCO1`, the inhibition was 5.19%. `CCc1nnc(NS(=O)(=O)c2ccc(N=Cc3c(O)n(-c4ccccc4)c(=O)[nH]c3=O)cc2)s1`: the inhibition was 5.87%. `COc1ccccc1OC(=O)c1ccc(C)c(S(=O)(=O)N2CCOCC2)c1`: the inhibition was -3.22%. Turning to `Cc1ccsc1C(=O)C1CCCN(Cc2ccc(O)cc2)C1` (stereo not given), the inhibition was -1.2%.

As for `COc1ccc2[nH]c3c(c2c1)CCN[C@H]3C`, the inhibition is 3.06%. Take `Cc1ccccc1CCC[C@@H](CC1CCCCC1)CN(C)C(=O)Oc1ccccc1`: the inhibition was 6.44%. Take `CN(C)C(=O)NC(O)C(Cl)(Cl)Cl` (stereo not given): the inhibition is -3.56%. Take `COc1ccc(CN2CCN(c3ccccc3F)CC2)c(OC)c1`: the inhibition was -4.43%. Regarding `CS(=O)(=O)N1CCC2CCNC2C1` (stereo not given), the inhibition was 0.17%.

For `COc1ccc2c(c1)[C@]13CCCCC1C(C2)N(C)CC3` (stereo not given in full), the inhibition was 3.99%. With `O=S(=O)(c1ccccc1)N1CCC2CCNC2C1` (stereo not given), the inhibition was 1.15%. Regarding `COP(=O)(Sc1ccccc1)C(Cc1ccccc1)NC(=O)OCc1ccccc1` (stereo not given), the inhibition was -1.61%. For `O=c1[nH]c(=O)n(-c2ccccc2)c(O)c1C=NC12CN3CN(CN(C3)C1)C2`, the inhibition is 2.56%. Turning to `O=C(NC(=S)N1C[C@H]2C[C@H](C1)c1cccc(=O)n1C2)c1ccc(F)cc1`, the inhibition is 0.97%. In the case of `O=C1NC(=O)N(c2ccccc2)C(=O)/C1=C/c1ccc([N+](=O)[O-])s1`, the inhibition is 70.2% (active).

Consider `O=C1CC(=O)N(Cc2ccccc2)C(=O)N1CCCCCCN1C(=O)CC(=O)N(Cc2ccccc2)C1=O`, for which the inhibition is 68% (active). The same measure for `CCC(C)NC1(c2ccccc2)CCCCC1` (stereo not given): 2.27%.
